Bioassay records (PubChem BioAssay)
This is a sample that favours compounds with a hit; in the whole collection about 6% have one here.
D1 antag: Antagonist of Human D 1 Dopamine Receptor: qHTS | D(1A) dopamine receptor (Homo sapiens), P21728 | HEK293 TREx D1 cells, calcium flux, dopamine EC80; hits give low values | activity change, negative = inhibition, % at 10 µM | 360,000 tested, 3.2% active | AID 504652, 2011; in the data active = activity change below about -30%
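Cells carrying a force-coupled, tetracycline-inducible human D1 receptor report calcium flux. Each well gets a 10 s baseline, compound with 180 s monitoring, then an EC80 dopamine stimulus with a second 180 s kinetic read.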
D1 potentiator: Potentiators of Human D1 Dopamine Receptor: qHTS; HEK293 TREx D1 cells, calcium flux, dopamine EC20 potentiation; 360,000 tested, 0.036% active; potentiation, % at 10 µM; AID 504651, 2011; in the data active = potentiation above about 30%
DRD3 agonist: qHTS of D3 Dopamine Receptor Agonist: qHTS | D3R DiscoveRx beta-arrestin cells, luminescence, 90 min | max activation, % | 410,000 tested, 0.58% active; in the data active = max activation above about 30%
Target sequence (P35462 whole entry, looked up): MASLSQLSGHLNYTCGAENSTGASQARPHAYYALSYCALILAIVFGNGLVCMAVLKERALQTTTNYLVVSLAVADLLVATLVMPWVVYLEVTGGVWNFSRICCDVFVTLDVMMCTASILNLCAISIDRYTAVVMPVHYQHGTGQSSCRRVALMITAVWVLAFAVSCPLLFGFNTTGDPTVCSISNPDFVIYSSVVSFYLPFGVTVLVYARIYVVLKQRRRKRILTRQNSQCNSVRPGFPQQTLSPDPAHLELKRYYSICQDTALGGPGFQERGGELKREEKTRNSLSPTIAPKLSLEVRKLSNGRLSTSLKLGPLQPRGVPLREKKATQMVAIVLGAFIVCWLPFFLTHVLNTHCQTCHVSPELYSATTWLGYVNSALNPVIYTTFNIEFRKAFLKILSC
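Agonist mode: compounds and dopamine controls were applied to plated cells for 90 min at 37 degrees C after an overnight attachment at 1500 cells/well. Luminescent read-out followed 30 - 60 minutes at room temperature with DiscoveRx detection reagent.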
DRD3 antagonist: qHTS of D3 Dopamine Receptor Antagonist: qHTS. D3R cells, DiscoveRx beta-arrestin luminescence, antagonist mode; hits give low values. D(3) dopamine receptor (Homo sapiens), P35462. AID 652054, 2013. max response, negative = inhibition, %. 360,000 tested, 2.5% active; in the data active = max response below about -50%
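Cells expressing the human receptor were seeded at 1500 cells/well, incubated overnight at 37 degrees C in 5% CO2, then exposed to library compounds with dopamine controls for 90 minutes at 37 degrees C before luminescent detection.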
D1 ag: Allosteric Agonists of the Human D1 Dopamine Receptor: qHTS; D(1A) dopamine receptor (Homo sapiens), P21728; HEK293 T-REx D1 cells, calcium flux, agonist mode; activation, % at 2 µM; 360,000 tested, 1% active; AID 504660, 2011; in the data active = activation above about 30%
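Agonism was scored from calcium flux recorded over 180 s (1 read/s) after pintool compound addition, following a 10-cycle baseline. Cells were inducible force-coupled HEK293 TREx D1, plated overnight at 30 C and loaded with no-wash calcium dye.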
Each line names hits and unclear results; the compound was inactive in the other large screens; ! = a repeat was not active.

CC(C)c1ccc(O)c(NC(=S)NC(=O)c2ccc3c(c2)OCO3)c1	D1 antag -66, DRD3 antagonist inconclusive
O=C(Nc1ccc2ccccc2c1)N1CCCN(CCOc2ccccc2)CC1	DRD3 antagonist -78
COc1ccc(C(=O)NCc2nnc(SCC(=O)N3CCc4ccccc43)n2Cc2ccccc2)cc1	D1 antag -30
Cc1c(NC(=S)N/N=C/c2ccc(N(C)C)cc2)c(=O)n(-c2ccccc2)n1C	none
NC(=O)c1ccc[n+]([C@@H]2O[C@H](COP(=O)([O-])OP(=O)(O)OC[C@H]3O[C@@H](n4cnc5c(N)ncnc54)[C@H](O)[C@@H]3O)[C@@H](O)[C@H]2O)c1	none (no result: D1 antag, D1 potentiator, DRD3 antagonist, D1 ag)
CCOC(=O)C1CCN(Cc2ccc(N(C)C)cc2)CC1	DRD3 antagonist -51.5
COCc1ccc(-c2c(-c3ccsc3)oc(=O)c3cc(OC)c(OC)cc23)cc1	DRD3 agonist 41.5 (no result: D1 antag, D1 potentiator, D1 ag)
COC(=O)[C@]12CCCCC=C1N(CCc1ccc(OC)c(OC)c1)C(=O)[C@H](CC(=O)N1CCC(c3ccccc3)CC1)C2	none (no result: D1 antag, D1 potentiator, D1 ag)
CCOC(=O)C(NC(=O)Nc1ccc(F)cc1F)(Oc1ccc(F)cc1)C(F)(F)F (stereo not drawn)	D1 antag -85
Cc1c(N2C(=O)/C(=C\c3ccc(N(C)C)cc3)N(C)C2=S)c(=O)n(-c2ccccc2)n1C	D1 ag 38
CCOC(=O)/C(=C\C=C1/Sc2ccccc2N1CC)C(C)=O	D1 ag 290
COc1cc(/C=C/c2ccc3cccc(OC)c3n2)c(O)c([N+](=O)[O-])c1	none
CC(=O)Oc1ccc(C(=O)Nc2ccccc2C(=O)N2CCCCC2)cc1	DRD3 antagonist -57.4
Cc1cc(C)cc(-n2c(SCC(=O)NC3CCCCC3)nc3c([nH]c4ccccc43)c2=O)c1	none (no result: DRD3 antagonist)
COc1cc(/C=C2\SC(=S)N(NS(=O)(=O)c3ccc(C)cc3)C2=O)ccc1O	DRD3 antagonist inconclusive, D1 ag 82
Cc1cccc(NC(=O)c2nc[nH]c2C(=O)Nc2cc(Br)ccc2F)c1	none (no result: D1 antag, D1 potentiator, D1 ag)
CC(C)(C)c1ccc(NC(=O)c2cc(C3CCCN(C(=O)CCc4ccccc4)C3)on2)cc1 (stereo not drawn)	none (no result: D1 antag, D1 potentiator, D1 ag)
CCc1ccc(NC(=O)Cn2cc(S(=O)(=O)N3CCCC3)c(S(=O)(=O)N3CCCC3)c2)cc1	none (no result: DRD3 antagonist)
O=C(Cc1cccs1)Nc1c(C(=O)Nc2ccc(F)cc2)oc2ccccc12	none (no result: DRD3 antagonist)
COc1ccc2[nH]c(=O)c(CN(c3ccccc3)S(=O)(=O)c3ccccc3)cc2c1	DRD3 agonist 33.2
CSc1nn(Cc2ccc(F)cc2)c(N)c1S(=O)(=O)c1ccc(Cl)cc1	none (no result: DRD3 antagonist)
COc1cc2c(=O)c(S(=O)(=O)c3ccccc3)cn(CC(=O)Nc3ccccc3C)c2cc1OC	none (no result: DRD3 antagonist)
COc1cccc(N(CC(=O)NC2CCCCC2)C(=O)c2snc(C(N)=O)c2N)c1	D1 antag -35.1
C[C@H]1O[C@@H](O[C@H]2[C@@H](O)C[C@H](O[C@H]3[C@@H](O)C[C@H](O[C@H]4CC[C@@]5(C)[C@H](CC[C@@H]6[C@@H]5C[C@@H](O)[C@]5(C)[C@@H](C7=CC(=O)OC7)CC[C@]65O)C4)O[C@@H]3C)O[C@@H]2C)C[C@H](O)[C@@H]1O	D1 antag -32!
Cc1nc(NC(=O)C2CC2)sc1C(=O)Nc1ccccc1	D1 antag -37.8
Cc1cc(C)c(OCCN(C)Cc2ccccc2)c(Br)c1	DRD3 antagonist -56
O=C(OCc1cn([C@@H]2C[C@H](c3ccccc3)N(C(=O)C3CCCCC3)C[C@H]2O)nn1)c1ccccc1	none (no result: D1 antag, D1 potentiator, D1 ag)
CN(C)CCOC(=O)Cc1ccc(Cl)cc1	none
O=C(Cc1ccccc1F)Nc1cc(S(=O)(=O)N2CCCCC2)ccc1N1CCOCC1	none (no result: D1 antag, D1 potentiator, D1 ag)
CCc1nnc(N/N=C/c2ccccc2Cl)n1N	DRD3 antagonist -63
CCn1cc(S(=O)(=O)c2cccc(Cl)c2)c(=O)c2cc(F)c(N3CCN(c4ccccc4)CC3)cc21	none (no result: DRD3 antagonist)
COc1ccc(NC(=O)CSc2n[nH]c(C(C)C)n2)c([N+](=O)[O-])c1	none
Cc1ccc(C(=O)COC(=O)CCN2C(=O)C3C4CCC(C4)C3C2=O)cc1[N+](=O)[O-] (stereo not drawn)	D1 antag -42
O=C(Nc1nc2ccc(F)cc2s1)c1ccc([N+](=O)[O-])o1	DRD3 antagonist -57.3 (no result: D1 antag, D1 potentiator, D1 ag)
CCOc1ccc(OCC)c(Nc2cc(C)nc3nc(-c4ccco4)nn23)c1	none (no result: DRD3 antagonist)
O=C(NCCc1ccccc1)C1CCN(S(=O)(=O)c2cccc3nonc23)CC1	none
COc1cccc(C(NC(C)=O)c2nc(-c3cccs3)cs2)c1 (stereo not drawn)	none (no result: D1 antag, D1 potentiator, D1 ag)
